Assay outcomes as filed in PubChem BioAssay.
The list is not random: actives were taken first. Their share in the collection is about 12%.
BAZ2B block: qHTS Assay for Inhibitors of BAZ2B. Bromodomain adjacent to zinc finger domain protein 2B (Homo sapiens), Q9UIF8. AlphaScreen BAZ2B-H3K14Ac peptide displacement. Potency, µM (top dose mostly 114 µM), without a hit: top-dose activity change, negative = inhibition, hits mostly inhibitors. 360,000 tested, 4.4% active. AID 504333, 2011; also: % is scaled to controls: 0 for no effect and ±100 for the full control effect; nearly all actives have a fitted effect of over 60% in size
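BAZ2B 50 nM plus b-H3(5-23)K14Ac 50 nM, PBS pH 7.4/0.01% Tween-20, 30 min RT; compound added (max 110 uM), 30 min RT; streptavidin donor/Ni-chelate acceptor beads 10 ug/mL final, 20 min dark; AlphaScreen read.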
PLK1 PBD block: qHTS for Inhibitors of PLK1-PDB (polo-like kinase 1 - polo-box domain): Primary Screen; Serine/threonine-protein kinase PLK1 (Homo sapiens), P53350; Plk1 PBD binding of FITC phosphopeptide, fluorescence polarization; Potency, µM, for inactives: max response, negative = inhibition, most hits filed as inhibitors; 360,000 tested, 2.8% active; also: series mostly up to about 57 µM; % is scaled to controls: 0 for no effect and ±100 for the full control effect; nearly all actives have a fitted effect of over 65% in size
Sfp inh: qHTS Assay for Inhibitors of Bacillus subtilis Sfp phosphopantetheinyl transferase (PPTase); 310,000 tested, 3.5% active; Biochemical Sfp PPTase activity, qHTS; Potency, µM, for inactives: largest response in the series, negative = inhibition, usual class: inhibitors;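 also: the enzyme is Sfp with the accession as filed and its product quenches rhodamine fluorescence; 0% = enzyme reaction without inhibitor and -100% = no enzyme wells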
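Sfp 15 nM + cpd, 15 min RT; start w/ rhodamine-CoA 5 uM, BHQ-2-YbbR 12.5 uM (final); 50 mM Hepes pH 7.6, 10 mM MgCl2, 0.01% NP-40, 0.01% BSA; read 525/598 nm at 0 and 30 min.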
HP1b binding inh: HTS for Inhibitors of HP1-beta Chromodomain Interactions with Methylated Histone Tails. Chromobox protein homolog 1 (Homo sapiens), P83916. AlphaScreen HP1-beta / biotin-H3K9me3 peptide binding. Potency, µM (titrated, usually from 114 µM), for inactives: at the top dose activity change, negative = inhibition, actives largely listed as inhibitors. 390,000 tested, 0.56% active. AID 540317, 2011; also: nearly all actives have a fitted effect of over 70% in size
Target sequence (P83916 whole entry, looked up): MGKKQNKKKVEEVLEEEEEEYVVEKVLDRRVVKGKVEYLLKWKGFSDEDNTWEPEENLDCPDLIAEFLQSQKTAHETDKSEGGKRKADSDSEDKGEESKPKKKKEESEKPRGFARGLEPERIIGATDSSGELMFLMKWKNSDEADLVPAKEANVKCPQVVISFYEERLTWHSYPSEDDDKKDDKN
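AlphaScreen: HP1-beta (50 nM) preformed 30 min with biotin-H3(1-18)K9me3 peptide (50 nM) in PBS pH 7.4, 0.01% Tween-20. Compound added for 30 min at RT, then streptavidin donor/nickel chelate acceptor beads (10 ug/mL) for 30 min.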
JMJD2A Tudor inh: qHTS Assay for Inhibitors of JMJD2A-Tudor Domain | Lysine-specific demethylase 4A (Homo sapiens), O75164 | AlphaScreen JMJD2A-Tudor / H3K4me3 peptide binding | Potency, µM (titrated, usually from 114 µM), for inactives: at the highest dose activity change, negative = inhibition, hits mostly inhibitors | 390,000 tested, 4.4% active | AID 504339, 2011; also: % is scaled to controls: 0 for no effect and ±100 for the full control effect; nearly all actives have a fitted effect of over 50% in size
G9a block: qHTS Assay for Inhibitors of Histone Lysine Methyltransferase G9a; G9a H3K9 monomethylation, AlphaScreen, 2 h; Histone-lysine N-methyltransferase EHMT2 (Homo sapiens), Q96KQ7; 350,000 tested, 8.8% active; Potency, µM (top dose mostly 102 µM), inactives show at the highest dose activity, negative = inhibition, most hits filed as inhibitors; also: % is scaled to controls: 0 for no effect and ±100 for the full control effect; nearly all actives have a fitted effect of over 75% in size
Target sequence (Q96KQ7 913-1193 limits assumed): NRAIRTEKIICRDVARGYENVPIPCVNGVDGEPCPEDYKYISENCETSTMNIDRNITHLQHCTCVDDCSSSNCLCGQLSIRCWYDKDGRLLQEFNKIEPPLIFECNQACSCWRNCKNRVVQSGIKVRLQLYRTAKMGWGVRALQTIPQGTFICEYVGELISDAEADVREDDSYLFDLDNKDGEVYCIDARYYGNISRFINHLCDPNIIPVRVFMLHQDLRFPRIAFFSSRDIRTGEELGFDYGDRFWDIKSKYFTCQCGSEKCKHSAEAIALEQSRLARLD
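Using a bead-based AlphaScreen, monomethylated H3K9 product from 2 h room-temperature reactions (G9a 20 nM, peptide 500 nM, SAM 20 uM) was detected with 0.5 ug/mL rabbit anti-H3K9me1 antibody.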
Starred values were filed as active, the others as inactive; [ ] = remark or other dose. Calls follow the shape of the dose curve; as a rule, active = well fitted curve in the direction sought with a large enough effect; inconclusive = small, poorly fitted or top-dose-only effect, or another doubt; inactive = no such curve, though single readings can be large; an effect the other way counts as inactive or inconclusive. Potency is read from the fitted curve at half-maximal effect.

How did COc1ccccc1C(CCNCc1ccccc1)c1ccc(OC(C)C)cc1 (stereo unspecified) do in these assays?
BAZ2B block: -8%; PLK1 PBD block: -4%; Sfp inh: -14%; HP1b binding inh: 12%; JMJD2A Tudor inh: -23%; G9a block: -2%[2.33 µM]

How did COc1cccc(-c2nnc(SCC(=O)OC(C)C)n2Cc2ccco2)c1 do in these assays?
BAZ2B block: -4%; PLK1 PBD block: 27µM*; Sfp inh: 3%; HP1b binding inh: -13%; JMJD2A Tudor inh: -29%[11.4 µM]; G9a block: 40µM*

What do the screens show for `COc1cc(/C=C2/SC(=S)N(CCC(=O)Nc3ccc(C(=O)O)cc3)C2=O)cc(OC)c1OC`?
BAZ2B block: inconclusive; PLK1 PBD block: inconclusive; Sfp inh: -17%; HP1b binding inh: 6%; JMJD2A Tudor inh: inconclusive

What do the screens show for `Cc1nn(S(=O)(=O)c2ccc(C(C)(C)C)cc2)c(C)c1S(=O)(=O)N1CCCCCC1`?
BAZ2B block: -26%; HP1b binding inh: 20%[57 µM]; JMJD2A Tudor inh: -28%; G9a block: -3%[59 µM]

Results for CCCCn1c(-c2c(Cl)c(C)nn2C)n[nH]c1=S ?
BAZ2B block: -22%; PLK1 PBD block: inconclusive; Sfp inh: -9%; HP1b binding inh: -15%; JMJD2A Tudor inh: 13µM*; G9a block: 8.9µM*

Results for CCOc1ccc(NC(=O)c2cc(SC)ccc2Cl)cc1 ?
BAZ2B block: 8%; PLK1 PBD block: -17%; Sfp inh: 11%; HP1b binding inh: 22%; JMJD2A Tudor inh: -4%; G9a block: 11%[59 µM]

Results for Oc1ccc(/C=N/N=C(c2ccccc2)c2ccccc2)c(O)c1O ?
BAZ2B block: 25µM*; PLK1 PBD block: 12µM*; Sfp inh: 2.8µM*; HP1b binding inh: 45µM*; JMJD2A Tudor inh: 56µM*; G9a block: 1.4µM*

Results for O=C(Oc1ccccc1)N1CCC2(CCCN(c3ncccn3)C2)CC1 ?
Sfp inh: -13%; G9a block: 32%[12.7 µM]

Results for CCC1CCc2c(sc(NC(=O)CSc3nc(-c4ccco4)cc(C(F)(F)F)n3)c2C#N)C1 (stereo unspecified) ?
BAZ2B block: -3%; PLK1 PBD block: 24µM*; Sfp inh: 5%; HP1b binding inh: -20%; JMJD2A Tudor inh: -20%; G9a block: -19%[59 µM]

What do the screens show for `CC(C)[C@@H]1C(=O)N(S(C)(=O)=O)[C@H]2CCN(C(=O)/C=C\CN3CCCCC3)[C@@H]12`?
Sfp inh: 17%

Results for CNc1ccc(Br)cc(C(=O)/C=C/c2ccc3c(c2)OCO3)c1=O ?
BAZ2B block: 40µM*; PLK1 PBD block: 19µM*; Sfp inh: 18µM*; HP1b binding inh: inconclusive; JMJD2A Tudor inh: 40µM*; G9a block: 10µM*

What do the screens show for `O=C(COc1ccccc1Cl)Nc1cc(NC(=O)COc2ccccc2Cl)cc(C(=O)O)c1`?
BAZ2B block: 50µM*; PLK1 PBD block: -21%; Sfp inh: -4%; HP1b binding inh: 28%; JMJD2A Tudor inh: -17%; G9a block: 1%

Results for COc1ccc2[nH]c(=O)c(CN(C(C)=O)C3CCCCC3)cc2c1 ?
BAZ2B block: -1%; PLK1 PBD block: -8%; Sfp inh: 11%; HP1b binding inh: 15%; JMJD2A Tudor inh: -19%; G9a block: 9%

Results for CCn1cc(Cl)c(C(=O)Nc2ccccc2C(N)=O)n1 ?
BAZ2B block: -4%; PLK1 PBD block: -14%; Sfp inh: 17%; HP1b binding inh: 19%; JMJD2A Tudor inh: -15%; G9a block: 11%
